Source: PubChem
STK33 inh = STK33 kinase inhibitors, primary screen, biochemical, luminescence, ADP-Glo, MBP substrate; inhibition, % at 12.5 µM; 27,000 tested, 0.44% active; AID 2322, 2010; in the data active means inhibition above about 20%
Target sequence (Q9BYT3 whole entry, looked up): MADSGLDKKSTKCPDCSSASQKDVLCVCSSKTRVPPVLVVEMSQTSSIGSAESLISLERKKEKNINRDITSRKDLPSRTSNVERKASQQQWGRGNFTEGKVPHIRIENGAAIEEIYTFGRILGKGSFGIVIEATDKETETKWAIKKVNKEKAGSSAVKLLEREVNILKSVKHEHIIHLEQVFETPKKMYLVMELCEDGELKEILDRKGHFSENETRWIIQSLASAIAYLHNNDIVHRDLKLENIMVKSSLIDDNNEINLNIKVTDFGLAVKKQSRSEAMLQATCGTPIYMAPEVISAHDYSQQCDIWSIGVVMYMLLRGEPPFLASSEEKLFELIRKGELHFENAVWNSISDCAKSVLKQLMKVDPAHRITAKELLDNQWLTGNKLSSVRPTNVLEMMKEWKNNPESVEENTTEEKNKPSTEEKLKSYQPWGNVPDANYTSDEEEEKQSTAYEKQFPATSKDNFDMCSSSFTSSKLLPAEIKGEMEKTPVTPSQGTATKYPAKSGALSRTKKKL
NOMO-1 viab = NOMO-1 AML cell viability reduction, primary screen, STK33 inhibitor project, CellTiter-Glo luminescence; 37,000 tested, 7.5% active; NOMO-1 AML viability, 72 h; inhibition, % (no concentration beside the values); AID 2330, 2010; in the data active means inhibition above about 80%
PD-1 reverse act = activators reversing PD-1 mediated T-cell inhibition, primary screen, luminescence, primary human CD4 T cells, PD-L1 beads. AID 2316, 2010. activation, % (no concentration beside the values). CellTiter-Glo 96 h. 29,000 tested, under 10 active; call rule not given here;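 further: 0% = median vehicle wells and 100% = positive control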
* hit, by the source's call; u = inconclusive; x = no result shown. Shown is part of a subset that was picked to be rich in hits.

SMILES	STK33 inh	NOMO-1 viab	PD-1 reverse act
COc1ccc(CN(C)C[C@H]2Oc3c(NC(=O)Nc4ccc(OC)cc4)cccc3C(=O)N([C@H](C)CO)C[C@H]2C)cc1	x	2	-1
CC1(C)CC(=O)c2c([nH]c(-c3ccccc3)c2-c2ccccc2)C1	x	92*	-8
CS(=O)(=O)N(CC(=O)Nc1cc(Cl)ccc1Oc1ccccc1)c1ccccc1F	-2	9	-1
Cc1[nH]c2ccccc2c1C(c1ccccc1)N1CCN(C)CC1 (stereo unspecified)	x	117*	-7
CNS(=O)(=O)c1cc(-c2nnc(Nc3cccc(O)c3)c3ccccc23)ccc1C	0	18	x
C[C@@H]1CN([C@@H](C)CO)C(=O)c2cc(NS(=O)(=O)c3ccc(F)cc3)ccc2O[C@H]1CN(C)Cc1ccc(Cl)c(Cl)c1	x	u	-2
CCOC(=S)Nc1ccc(I)cc1	x	36	1
CC(=O)Oc1ccc2occ(C(=O)c3ccc(Br)s3)c2c1	x	41	-1
C[C@@H]1CN([C@H](C)CO)C(=O)c2cc(NC(=O)Nc3ccc(C(F)(F)F)cc3)ccc2O[C@@H]1CN(C)Cc1ccc2c(c1)OCO2	x	49	0
COC(=O)c1c(NC(=O)C2CC(=O)NN2Cc2ccccc2)sc2c1CCC2 (stereo unspecified)	11	44	-7
C[C@@H]1CCCCO[C@@H](CN(C)CC2CCCCC2)[C@@H](C)CN([C@H](C)CO)C(=O)c2cc(NC(=O)Nc3cccc4ccccc34)ccc2O1	4	112*	-11
C=C1C(=O)O[C@@H]2/C=C(/C)CC/C=C(/C(=O)O)C[C@@H](OC(=O)/C(C)=C/C)C12 (stereo partly specified)	-3	38	0
C[C@H](CO)N1C[C@H](C)[C@H](CN(C)Cc2ccc3c(c2)OCO3)Oc2ccc(NC(=O)Nc3ccc4c(c3)OCO4)cc2CC1=O	x	40	x
CC(C)n1cnc2c(NCc3ccccc3)nc(NCCO)nc21	35*	38	3
O=C(CCn1cnc2ccccc2c1=O)Nc1ccc(S(=O)(=O)N2CCOCC2)cc1	-4	-14	0
COC(=O)c1cccc(C(=O)Nc2ccc(F)cc2)n1	x	u	1
C[C@@H]1CCCCO[C@@H](CN(C)Cc2ccc(Cl)c(Cl)c2)[C@@H](C)CN([C@H](C)CO)C(=O)c2cc(NC(=O)NC3CCCCC3)ccc2O1	4	112*	-1
COc1ccc(CN(C)C[C@H]2Oc3c(NC(=O)Nc4cccc5ccccc45)cccc3C(=O)N([C@H](C)CO)C[C@H]2C)cc1	x	46	-1
CCc1cc(-c2n[nH]c(C(=O)O)c2-c2nc(C)cs2)c(O)cc1O	-4	8	-1
O=C(Cn1c2ccccc2n2nc(-c3ccco3)nc12)c1ccccc1	15	21	-2
C[C@@H]1CN([C@@H](C)CO)C(=O)Cc2cc(NC(=O)Cc3cn(C)c4ccccc34)ccc2O[C@@H]1CN(C)Cc1ccc(Oc2ccccc2)cc1	-1	115*	-5
C[C@@H]1CN([C@@H](C)CO)C(=O)c2cc(NC(=O)Cc3cn(C)c4ccccc34)ccc2O[C@@H]1CN(C)Cc1ccccc1	x	63	-4
C[C@@H]1CN([C@@H](C)CO)C(=O)c2cc(NC(=O)Nc3ccc(C(F)(F)F)cc3)ccc2O[C@H]1CN(C)S(=O)(=O)c1cccs1	x	93*	x
C[C@@H]1CN([C@H](C)CO)C(=O)c2cccc(NC(=O)NC3CCCCC3)c2O[C@@H]1CN(C)Cc1ccc(C(=O)Nc2ccccc2N)cc1	x	127*	-1
C[C@H](CO)N1C[C@H](C)[C@H](CN(C)Cc2ccc(C(F)(F)F)cc2)Oc2c(NC(=O)c3nc4ccccc4s3)cccc2C1=O	x	96*	-7
SMILES	STK33 inh	NOMO-1 viab	PD-1 reverse act
C[C@H](CO)N1C[C@H](C)[C@@H](CN(C)Cc2ccc(-c3ccccc3)cc2)Oc2ccc(NC(=O)Nc3ccc4c(c3)OCO4)cc2C1=O	x	120*	0
O=C(/C=C/Sc1ccccn1)c1ccccc1	x	114*	-3
COc1ccc(NC(=O)Nc2cccc3c2O[C@@H](CN(C)Cc2ccccc2)[C@H](C)CN([C@@H](C)CO)C3=O)cc1	x	93*	-4
S=C(NCC1CCCO1)Nc1cccc(Cn2cc(Cl)cn2)c1 (stereo unspecified)	-3	15	x
C=C1C(=O)O[C@@H]2[C@H]3C(CO[C@@H]4O[C@H](CO)[C@@H](O)[C@H](O)[C@H]4O)=CC(=O)C3=C(C)CC[C@@H]12	1	x	x
CCOC(=O)c1cnc(C(F)(F)F)nc1Sc1n[nH]c(-c2cccs2)n1	0	-16	3
CCc1nnc(NC(=O)CSc2nc(-c3ccccc3)cc(C(F)(F)F)c2C#N)s1	0	5	3
Cc1ccc(-c2nc3ncccc3o2)cc1NC(=O)COc1ccc(C2CCCCC2)cc1	7	42	-8
COc1ccc(C)cc1S(=O)(=O)NCCO	1	20	2
C=C1C(=O)O[C@@H]2C[C@@]3(C)[C@@H](O)C[C@@H](O)C(=C)[C@@H]3C[C@H]12	-2	83*	-4
C[C@H]1CN([C@@H](C)CO)C(=O)c2cccc(NC(=O)Nc3ccc4c(c3)OCO4)c2O[C@@H]1CN(C)Cc1ccccc1	x	55	x
Cc1cccc(-c2nnc(SCC(=O)c3ccccc3)n2-c2ccccc2)c1	1	2	-2
O=C1c2ccccc2-[n+]2ccc3c([nH]c4ccccc43)c21	5	99*	-57
N#Cc1c(SCc2ccccc2Cl)nc2c(c1C(F)(F)F)CCc1occc1-2	x	u	-3
Cc1ccc(S(=O)(=O)N(C)CC(=O)Nc2ccccc2C(N)=O)cc1	-1	-10	x
COc1ccc(NC(=O)Nc2ccc3c(c2)C(=O)N([C@H](C)CO)C[C@@H](C)[C@@H](CN(C)Cc2ccc(-c4ccccc4)cc2)O3)cc1	x	94*	x
C#C[C@]1(O)CCC2C3CCc4cc(O)ccc4C3CC[C@@]21C (stereo partly specified)	-7	107*	x
COc1ccc(S(=O)(=O)Nc2cccc3c2O[C@@H](CN(C)C(=O)NC2CCCCC2)[C@@H](C)CN([C@H](C)CO)C3=O)cc1	x	114*	-2
CCN1C(=O)/C(=C2\SC(=S)N(c3cccc(Cl)c3)C2=O)c2ccccc21	-2	u	-1
CCc1cc(-c2n[nH]c(C)c2-c2nc(C)cs2)c(O)cc1OCc1ccc([N+](=O)[O-])cc1	1	109*	-3
COC(=O)CNC(=O)c1cn(-c2ccccc2)nc1-c1ccc([N+](=O)[O-])cc1	-1	3	1
Cc1cccc(OCC(=O)Nc2ccccc2C(=O)NC2CCCCC2)c1	0	7	x
COC(=O)C1=C(C)N=c2s/c(=C/c3ccc(OC)cc3)c(=O)n2C1c1cccs1 (stereo unspecified)	x	u	0
O=C(COc1cc(Cl)c(Cl)cc1Cl)Nc1ncn[nH]1	5	1	0
COC(=O)c1cc(C)sc1NC(=S)Nc1cnn(C)c1C(N)=O	-3	-9	1
SMILES	STK33 inh	NOMO-1 viab	PD-1 reverse act
Cc1ccc(N2C3=C(C(=O)CC(C)(C)C3)C(c3cccs3)C3=C2CC(C)(C)CC3=O)cc1C	-1	118*	-7
CC(=O)c1cccc(NC(=O)Nc2cccc(S(=O)(=O)N3CCOCC3)c2)c1	3	-1	0
CC1(C)CC[C@]2(C(=O)O[C@@H]3O[C@H](CO)[C@@H](O)[C@H](O)[C@H]3O)CC[C@]3(C)C(=CCC4[C@@]5(C)CC[C@H](O[C@@H]6O[C@H](C(=O)O)[C@@H](O[C@@H]7O[C@H](CO)[C@@H](O)[C@H](O)[C@H]7O)[C@H](O)[C@H]6O[C@@H]6O[C@H](CO)[C@@H](O)[C@H](O)[C@H]6O)C(C)(C)C5CC[C@]43C)C2C1 (stereo partly specified)	-1	9	2
Cc1ccc(S(=O)(=O)N(C)C[C@H]2Oc3ccc(NC(=O)Nc4ccc(C(F)(F)F)cc4)cc3C(=O)N([C@@H](C)CO)C[C@@H]2C)cc1	2	-5	0
CCOC(=O)c1c(NC(=O)C(C)Oc2ccc3c(C)cc(=O)oc3c2)sc2c1CCCC2 (stereo unspecified)	-4	-4	-1
C[C@H]1CN([C@@H](C)CO)C(=O)Cc2cc(NS(=O)(=O)c3ccc(F)cc3)ccc2O[C@H]1CN(C)Cc1ccc(Oc2ccccc2)cc1	7	122*	0
